# According to PubChem BioAssay (NCATS):
# Records with an inconclusive call do not appear. Entries that show only a call come without a potency. Unmarked numbers belong to inactive results. Active and inactive are the calls of the source. Calls come from the whole dose curve; as a rule, active = well fitted inhibition curve with a large enough effect; inconclusive = small, poorly fitted or top-dose-only effect; inactive = no such curve, though single readings can be large or run the other way.
# Tested on: Zika virus NS2B-NS3 protease (linked construct)
# Assay: Primary screen NINDS Rhodamine qHTS for Zika virus inhibitors (AID 1347160); note: nearly all actives have a fitted effect of over 55% in size
# Settings: purified NS2B-NS3 protease, Rhodamine110 substrate fluorescence; series mostly up to 57.1 µM
# Method in brief: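 Purified linked NS2B-NS3 protease (NS2B hydrophilic domain joined to NS3 protease by flexible linker), 25 nM in 10 mM Tris-HCl pH 8.0, 0.01% Tween 20. Compounds titrated, 15 min preincubation at room temperature; 1.5 microM Rhodamine110 substrate, FITC fluorescence change over 15 min.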
# Potency is the fitted concentration of half-maximal effect.
Compound,Potency,"activity change, negative = inhibition"
O=S(=O)(NCc1cccc2ccccc12)c1cc(Cl)c(Oc2cccc(N3CCNCC3)c2)s1,inactive,
NC(N)=NC(=O)c1cnn(-c2cccc3ncccc23)c1C1CC1,inactive,
NCC(CNc1nc(Nc2cccc(NC(=O)N3CCCC3)c2)ncc1I)C(=O)c1cccs1 (stereo not drawn),inactive,
Cc1nc2c(C(F)(F)F)cccc2nc1-c1ccc(-c2cccc(S(C)(=O)=O)c2)cc1,inactive,
Cc1cc2c(N3CCCC3)nc(N3CCCC3)nc2n1C,inactive,
CC(=O)OC(C)(C)/C=C/C(=O)[C@](C)(O)[C@H]1C(O)C[C@@]2(C)[C@@H]3CC=C4[C@@H](C=C(O[C@@H]5O[C@H](CO)[C@@H](O)[C@H](O)[C@H]5O)C(=O)C4(C)C)[C@]3(C)C(=O)C[C@]12C (stereo partly drawn),inactive,
O=C(NO)c1cnc(N2CCN(S(=O)(=O)c3ccc4ccccc4c3)CC2)nc1,inactive,
COc1ccc(NC(=O)C2C[C@H](C)CC[C@H]2C(C)C)cc1 (stereo partly drawn),inactive,
C#CCCCn1cc(-c2cccc3c2N[C@H](C)CC(=O)N3)cn1,inactive,
CCC/C=C\C=C/CCc1cc(O)c([C@@H]2O[C@H](CO)[C@@H](O)[C@H](O)[C@H]2O)c(O)c1C(=O)OC,inactive,
CC(C)(C)OC(=O)c1ncn2c1C(C)(C)Nc1ccccc1-2,inactive,
O=C(NCCCN1CCOCC1)c1cnn2c(-c3ccccc3)cc(-c3ccccc3)nc12,inactive,
O=C(Nc1ccccc1)N1CCC(Cc2cnc3ccccc3c2)CC1,inactive,
COc1c(F)cccc1C(=O)N1C[C@@H](C)CC[C@H]1CNc1ccc(Br)cn1,inactive,
C=C1CC2[C@@]3(C)C=CC(=O)C(C)(C)C3=C(O)C(=O)[C@@]2(C)C2(C(=O)OC)C(=O)C(C)OC(=O)[C@@]12C (stereo partly drawn),inactive,
CC(C)C[C@@H](C(=O)N[C@@H](Cc1ccc(OCc2ccccc2)cc1)C(=O)NC(C)(C)C)N(C)Cc1ccc(C(C)(C)C)cc1,inactive,
CC(C)(C)c1ccc(-c2nc3c(N4CCN(Cc5ccc6nccnc6c5)CC4)cccc3[nH]2)cc1,inactive,
O=C(Cc1c(F)cccc1F)Nc1cc(OCc2ccc(Cl)cc2)ccn1,inactive,
C=C1CO[C@@]2(O[C@H]3CC4C5CC=C6C[C@@H](O)C[C@@H](O[C@@H]7OC[C@H](O)[C@H](O[C@@H]8OC[C@@H](O)[C@H](O)[C@H]8O)[C@H]7O[C@@H]7O[C@@H](C)[C@H](OC(C)=O)[C@@H](OC(C)=O)[C@H]7OC(C)=O)[C@]6(C)C5CC[C@]4(C)[C@@H]3[C@@H]2C)[C@@H](O)[C@H]1OC1OC(C)C(O)C(O)C1O (stereo partly drawn),,5.43% [at 10.7 µM]
CCC(C)CNCC(=O)N1CCc2sccc2C1COc1cccc(C)c1 (stereo not drawn),inactive,
C[C@@H](NC(=O)C(=O)c1c[nH]c2ccc([N+](=O)[O-])cc12)c1ccccc1,inactive,
COc1ccc(-c2cnc3c(-c4cccc5ncccc45)cnn3c2)cc1,inactive,
CC(=O)OC(C)(C)/C=C/C(=O)C(C)(O)C1C(O)CC2(C)C3CC=C(C(C)(C)C(=O)O)C(CC(=O)O)C3(C)C(=O)CC12C (stereo not drawn),inactive,
O=C(NO)c1ccc(CC(=O)N(CCO)c2ccccc2)cc1,inactive,
O=C(NC1CCN(CCCCC2(C(=O)NCC(F)(F)F)c3ccccc3-c3ccccc32)CC1)c1ccccc1-c1ccc(C(F)(F)F)cc1,inactive,
CN(C)C(=O)Nc1cccc(-c2ccc(N(C)C)cc2)c1,inactive,
Cc1cc(NC(=O)NCCN2CCC(O)(Cc3ccccc3)CC2)c2ccccc2n1,inactive,
O=C(Nc1cccc(C(F)(F)F)c1)Nc1ccc(Br)cc1-c1nn[nH]n1,17.8 µM (active),
